Inconclusive results are not listed. Where a call stands in place of a potency, no number is given. Active and inactive are the calls of the source. Calls come from the whole dose curve; as a rule, active = well fitted cell-killing curve with a large enough effect in the repeat runs; inconclusive = weak or mixed curves, or effect the other way; inactive = flat fitted curve, though single readings scatter.
Assay: Nuclear factor erythroid 2-related factor 2/antioxidant responsive element (Nrf2/ARE) small molecule agonists: qHTS cell viability counter screen in human keratinocytes (AID 1919968); note: nearly all actives have a fitted effect of over 55% in size
Summary of the method: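 Parallel cytotoxicity read: KeratinoSens HaCaT cells, compound treatment 23 h, viability by CellTiter-Fluor fluorescence 1 h post-reagent.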
Potency is the fitted concentration of half-maximal effect.

## O=[N+]([O-])C(Br)Br
  Potency: inactive

## CCC(=O)c1ccc(Cl)cc1
  Potency: inactive

## COc1cccc2c1C(=O)c1c(O)c3c(c(O)c1C2=O)C[C@@](O)(C(=O)CO)CC3OC1CC(N2CCOC(OC)C2)C(O)C(C)O1 (some centres not stated)
  Potency: 7.5 µM (active)

## CN(C1CCCCC1)C1CCCCC1
  Potency: inactive

## ClC(Cl)(Cl)Cl
  Potency: inactive

## CC1(C(=O)Nc2ccc(O)c(Cl)c2Cl)CCCCC1
  Potency: inactive

## CCCCCCCCc1ccc(O)cc1
  Potency: 43.5 µM (active)

## C1=CCC=C1
  Potency: inactive

## O.O.O.O.O.O.O=S(=O)([O-])[O-].[Ni+2]
  Potency: inactive

## SCc1ccccc1
  Potency: inactive

## Cc1ncc(C[n+]2csc(CCO)c2C)c(N)n1
  Potency: inactive

## CCCC(Cn1cncn1)c1ccc(Cl)cc1Cl (configuration not stated)
  Potency: inactive

## O=C(Oc1ccc(Br)cc1)N1CCN2CCC1CC2
  Potency: inactive

## CCOC(=O)CCl
  Potency: inactive

## Oc1ccc(I)cc1
  Potency: inactive

## C=CC(=O)OC
  Potency: inactive

## C[C@]12CC[C@H]3[C@@H](CCC4=CC(=O)CC[C@@H]43)[C@@H]1CC[C@@H]2OC(=O)CCc1ccco1
  Potency: inactive

## CC(=O)[O-].[Tl+]
  Potency: inactive

## ClC1=C(Cl)[C@]2(Cl)[C@@H]3[C@@H]4C[C@@H]([C@H]5O[C@@H]45)[C@@H]3[C@@]1(Cl)C2(Cl)Cl
  Potency: 48.6 µM (active)

## CCS(=O)(=O)c1cccnc1S(=O)(=O)NC(=O)Nc1nc(OC)cc(OC)n1
  Potency: inactive

## COP(=S)(OC)Oc1cc(Cl)c(Br)cc1Cl
  Potency: inactive

## [C-]1=CC=CC1.[Cl][Zr+2][Cl].c1cc[cH-]c1
  Potency: inactive

## COP(=S)(OC)Oc1nc(Cl)c(Cl)cc1Cl
  Potency: inactive

## CC(=O)[O-].CC(=O)[O-].O.O.[Cd+2]
  Potency: 42.7 µM (active)

## CC(=O)[O][Sn]([c]1ccccc1)([c]1ccccc1)[c]1ccccc1
  Potency: 0.0486 µM (active)

## CC(=O)[O-].CC(=O)[O-].[Hg+2]
  Potency: 3.06 µM (active)

## CC(=O)[O-].CC(=O)[O-].[Co+2]
  Potency: inactive

## CC(C)Br
  Potency: inactive

## c1ccc(OCC2CO2)cc1 (configuration not stated)
  Potency: inactive

## CCCSP(=O)(OCC)SCCC
  Potency: inactive

## Clc1ccc(CO/N=C(\Cn2ccnc2)c2ccc(Cl)cc2Cl)c(Cl)c1
  Potency: 23.7 µM (active)

## Cc1cc(C)c(C(=O)P(=O)(C(=O)c2c(C)cc(C)cc2C)c2ccccc2)c(C)c1
  Potency: inactive

## COc1ccc2[nH]cc(CCN(C(C)C)C(C)C)c2c1
  Potency: inactive

## CC(=O)O.CC(=O)O.CC(=O)O.CC(=O)O.CC(=O)O.CC(=O)O.CC(=O)O.O.O.[Cr].[Cr].[Cr]
  Potency: inactive

## CC1(C)CCC(Cc2ccc(Cl)cc2)C1(O)Cn1cncn1 (configuration not stated)
  Potency: inactive

## CC1CCCC1
  Potency: inactive

## CCNC(=O)NC(=O)/C(C#N)=N/OC
  Potency: inactive

— PubChem BioAssay (Tox21)
